CYP2C19 inhib = blocks human cytochrome P450 2C19. CYP2C19 Supersomes, luciferin-H EGE luminescence, 30 min. inhibition, % at 5 µM. 21% of 96,000 active;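 active = CYP2C19 inhibition above a set limit at 5 µM in the primary screen, cut at about 50% in these data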;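 also: plate controls were negative control wells for no effect and 2.5 mM tranylcypromine positive control for full effect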
CYP2C9 inh = blocks human cytochrome P450 2C9. P11712. CYP2C9 Supersomes, luciferin-H conversion, luminescence. inhibition, % at 5 µM. 20% of 96,000 active. AID 777;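 active = blocking of liver enzyme CYP2C9 beyond about 50% at 5 µM, limit read from the data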
Target sequence (P11712 whole entry, looked up): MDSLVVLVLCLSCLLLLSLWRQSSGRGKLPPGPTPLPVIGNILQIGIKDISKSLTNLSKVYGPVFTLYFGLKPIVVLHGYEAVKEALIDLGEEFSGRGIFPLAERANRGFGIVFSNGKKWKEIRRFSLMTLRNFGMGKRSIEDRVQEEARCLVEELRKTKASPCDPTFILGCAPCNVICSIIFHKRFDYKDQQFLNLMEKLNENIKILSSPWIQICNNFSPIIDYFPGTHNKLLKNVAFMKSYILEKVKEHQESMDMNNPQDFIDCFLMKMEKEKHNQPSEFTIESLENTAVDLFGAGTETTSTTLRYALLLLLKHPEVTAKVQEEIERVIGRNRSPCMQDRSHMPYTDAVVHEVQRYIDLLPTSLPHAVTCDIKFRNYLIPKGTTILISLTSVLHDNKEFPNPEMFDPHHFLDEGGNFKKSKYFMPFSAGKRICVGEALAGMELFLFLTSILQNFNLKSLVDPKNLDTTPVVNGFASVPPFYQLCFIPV
CYP2C9 activ = activators of human CYP2C9; recombinant CYP2C9, luciferin-H conversion, luminescence; active compounds read high; factor 1 = untreated enzyme, 0 = blocked; 1.4% of 96,000 active; P11712; activation factor at 5 µM; AID 1024;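 active = activation factor of 2 or more for CYP2C9 at a 5 µM dose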;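 also: 0 = sulfaphenazole-blocked wells and 1 = vehicle-only wells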
CYP2C19 activ = activators of human cytochrome P450 2C19. 96,000 tested, under 10 active. recombinant CYP2C19, luciferin-H EGE luminescence; active compounds read high; 0 = fully inhibited enzyme, 1 = untreated enzyme. activation factor at 5 µM. AID 1025;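 active = activation factor of at least 2 at 5 µM in the primary screen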;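 also: 0 = wells with 2.5 mM tranylcypromine and 1 = vehicle-only wells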
The depositor's hits bear a star. Shown are actives, neighbours in structure and some others; about 31% of the full set was active somewhere.

SMILES	CYP2C19 inhib	CYP2C9 inh	CYP2C9 activ	CYP2C19 activ
OC(Cn1ccnc1)c1ccc(Cl)cc1Cl (stereo not given)	99*	95*	0.1	0
CCN(CC(=O)NC(C)C)C(=O)c1ccc(S(=O)(=O)N(C)c2ccccc2OC)cc1	8	15	0.9	0.9
COC(=O)c1ccccc1NC(=O)Nc1ccc2c(c1)OCO2	30	18	0.8	0.7
COc1ccc(NC(=O)Nc2ncn(Cc3cccc(C(F)(F)F)c3)n2)cc1OC	43	35	0.7	0.6
NC/C(=N\O)c1ccc(Cl)cc1Cl	80*	52*	0.5	0.2
Cc1cc(C)c2c(=O)n(-c3ccccc3)[nH]c2n1	-3	-5	1.1	1
Cc1nc(N2CCC(C)CC2)c2c(C)c(C(=O)O)sc2n1	-7	-8	1.1	1.1
COc1ccc(/C=C2/C(=O)N(CC3CCCO3)C(=S)N2C)c(OC)c1 (stereo not given)	64*	90*	0.1	0.4
COc1ccc(-n2ncc3c(Nc4cccc(C)c4)ncnc32)cc1	15	0	1	0.9
O=C(O)CCC(=O)N1CC=C(c2ccccc2)CC1	12	27	0.7	0.9
O=C(CN1CCN(Cc2ccc(F)cc2)C1=O)NCc1cccs1	14	16	0.8	0.9
O=C1c2ccccc2NC(c2ccccn2)N1c1ccc(Cl)cc1 (stereo not given)	48	63*	0.4	0.5
Cc1cc(C)n(CC(O)CN2c3ccccc3Sc3ccccc32)n1 (stereo not given)	66*	33	0.7	0.3
CCCc1nc2sc3c(SCC(=O)NCc4ccco4)ncnc3c2c2c1CCC2	0	43	0.6	1
CCC(C)NS(=O)(=O)c1ccc(OCC(=O)NCc2ccc3c(c2)OCO3)cc1 (stereo not given)	36	49	0.5	0.6
O=C(CSc1nnc(-c2ccccn2)n1-c1ccc(Cl)cc1)Nc1ccc2c(c1)OCO2	-8	1	1	1.1
Cn1c(=O)[nH]c(=O)c2[nH]c(N(Cc3ccccc3)Cc3ccccc3)nc21	-3	56*	0.4	1
CCOC(=O)C1Cc2c([nH]c3ccccc23)CN1 (stereo not given)	56*	3	1	0.4
Cc1ccc(C(=O)NCc2ccc(Cl)cc2)o1	53*	-9	1.1	0.5
COc1ccc2c(c1)c(C(C)=O)c(C)n2-c1ccccc1	97*	88*	0.1	0
CCN(C(=O)c1cc2cccc(OC)c2oc1=O)c1ccccc1	40	-20	1.2	0.6
CCOC(=O)c1cnc(SC2CC(=O)N(c3ccc(OC)c(OC)c3)C2=O)nc1N (stereo not given)	38	92*	0.1	0.6
CCOc1ccccc1NC(=S)Nc1ccccc1F	42	8	0.9	0.6
O=C(CSc1ncc(-c2ccccc2)n1CC1CCCO1)N1CCCCC1 (stereo not given)	58*	9	0.9	0.4
CC(C)(C)n1nnnc1C(c1cccc(C#N)c1)N1CCC(Cc2ccccc2)CC1 (stereo not given)	66*	83*	0.2	0.3
SMILES	CYP2C19 inhib	CYP2C9 inh	CYP2C9 activ	CYP2C19 activ
S=C1NC(c2ccccc2)=NCN1c1ccc(Cl)cc1	80*	42	0.6	0.2
O=C(NCCc1ccccn1)C1CC(=O)N(Cc2ccccc2Cl)C1 (stereo not given)	68*	-34	1.3	0.3
O=C(O)C1CCCCN1S(=O)(=O)c1ccc(Cl)s1 (stereo not given)	25	47	0.5	0.7
Cc1nnc(SCc2ccccc2)nc1/C=C/NOCc1ccc(Cl)cc1Cl	79*	88*	0.1	0.2
Cn1ncc([N+](=O)[O-])c1C(=O)N1CCOCC1	5	-1	1	1
CC(C)(C)Sc1nc(O)cc(=O)[nH]1	-3	5	1	1
COc1ccc(C(=S)N2CCN(C)CC2)cc1Br	51*	-247	3.5*	0.5
O=C(NCc1ccc(Cl)cc1)c1ccccc1Oc1ccccc1	32	54*	0.5	0.7
O=C(Cc1ccccc1)Nc1ccccc1C(=O)O	-1	35	0.7	1
CCOC(=O)c1ccc(NC(=O)CSc2nc(SC)ns2)cc1	55*	60*	0.4	0.5
CCCc1nc(N)c(C#N)c(-c2ccco2)c1CC	59*	50*	0.5	0.4
Cc1nnc(SCC(=O)N2CCC(c3noc4ccc(F)cc34)CC2)s1	-2	37	0.6	1
Cc1ccc(-c2nc(CS(=O)CC(=O)NCCC(C)C)c(C)o2)cc1 (stereo not given)	49	68*	0.3	0.5
CCOc1ccccc1C(=O)OCC(=O)Nc1ncc(C(F)(F)F)cc1Cl	93*	29	0.7	0.1
Cc1nc2nc(-c3cccnc3)[nH]n2c(=O)c1C	27	31	0.7	0.7
COc1ccc(S(=O)(=O)CCC(=O)O)cc1	0	-12	1.1	1
N#Cc1c(-c2ccccc2)c(-c2ccccc2)nn(CC(=O)NNC(=O)Nc2ccc(Cl)c(Cl)c2)c1=O	24	62*	0.4	0.8
c1coc(-c2nc3c([nH]2)CCc2nonc2-3)c1	-18	-8	1.1	1.2
O=C(Nc1nc(-c2ccccc2)cs1)c1ccc(Br)o1	24	37	0.6	0.8
O=C(c1ccc(COCC(F)(F)F)o1)N1CCCCCC1	51*	4	1	0.5
Cc1ccc(N(C(=O)Cn2nnc3ccccc32)C(C(=O)NC2CCCCC2)c2cn(C)nc2C)cc1 (stereo not given)	67*	12	0.9	0.3
Cn1c(=O)[nH]c(=O)c2c1nc(N1CCN(Cc3ccccc3)CC1)n2CCCc1ccccc1	88*	31	0.7	0.1
COC(=O)c1ccc(NC(=O)C2CCCN(S(=O)(=O)c3cnc[nH]3)C2)cc1 (stereo not given)	79*	86*	0.1	0.2
Cc1nc(N[C@@H](Cc2ccccc2)C(=O)O)c2oc3ccccc3c2n1	19	10	0.9	0.8
O=C1CCCC2=C1C(c1ccccc1O)C1=C(CCCC1=O)O2	8	12	0.9	0.9
SMILES	CYP2C19 inhib	CYP2C9 inh	CYP2C9 activ	CYP2C19 activ
CCOc1ccc(C(=O)CCN2CCCCC2)cc1	5	-7	1.1	1
O=C(CCCCn1c(=O)c2ccccc2n(Cc2ccc(F)cc2Cl)c1=O)NCc1ccco1	88*	84*	0.2	0.1
CN1CCC2(CC1)Nc1nc(SCc3ccc(Cl)cc3)nn1C1=C2CN(C)CC1	-1	-2	1	1
CCOC(=O)Nc1cccc2ccccc12	14	4	1	0.9
Cc1ccc(-c2noc(CCC(=O)NC3CCCc4ccccc43)n2)cc1 (stereo not given)	4	62*	0.4	1
CCN(CC)C(=O)COC(=O)c1cc(-c2ccc(OC)cc2)nc2ccccc12	91*	98*	0	0.1
CC1Cc2nc(SCC(=O)Nc3nc4ccccc4s3)n(C)c(=O)c2S1 (stereo not given)	97*	98*	0	0
CCOC(=O)c1[nH]nc2c1C(=O)N(Cc1ccccc1)C2=O	34	20	0.8	0.7
Oc1ccc(Nc2nc3ccccc3nc2Nc2ccc(O)cc2)cc1	99*	99*	0	0
